Laboratory results reported in PubChem BioAssay (Tox21).
Records with an inconclusive call do not appear. A call without a number means that no potency is given here. Calls of active or inactive are those of the source. Calls come from the whole dose curve.

Test: p53 small molecule agonists, cell-based qHTS assay with rat liver microsomes: qHTS cell viability counter screen (AID 1963580); note: nearly all actives have a fitted effect of over 45% in size
Conditions: p53RE-bla HCT-116 + rat microsomes, ATP viability, 16 h; series mostly up to 66 µM
Description: National Center for Advancing Translational Sciences [NCATS]
Division of Preclinical Innovation [DPI]
U.S. Environmental Protection Agency [EPA]
National Institutes of Environmental Health Sciences [NIEHS]
National Toxicology Program [NTP]
U.S. Food and Drug Administration [FDA]
p53, a tumor suppressor protein, is activated following cellular insult, including DNA damage and other cellular stresses. The activation of p53 regulates cell fate by inducing DNA repair, cell cycle arrest, apoptosis, or cellular senescence. The activation of p53, therefore, is a good indicator of DNA damage and other cellular stresses. The CellSensor p53RE-bla HCT-116 cell line contains a stably integrated beta-lactamase reporter gene under control of the p53 response elements. The activation of the reporter gene under culture conditions can be detected by fluorescence intensity. This cell line was used to screen the Tox21 10K compound library in the condition of presence of rat liver microsomes and to identify agonists that activate the p53 signaling pathway after in vitro metabolic activation (Ooka et al., Archive of Toxicology 96:1975-1987, 2022). The cytotoxicity of the Tox21 compound library against the p53 RE-bla HCT-116 cell line was tested in parallel by measuring the intra cellular ATP content in the same wells.
Tox21 Assay Protocol Summary:
The p53RE-bla cells were dispensed at 4,000cells/3ul/well in 1536-well black-clear bottom plates. After the assay plates were incubated at 37 C, 5% CO2 incubator for 5 hours, 23 nL of compounds dissolved in DMSO, positive controls or DMSO only was transferred to the assay plate. Following compound addition, 3 uL of rat liver microsomes (Molecular Toxicology, Boone, NC) at final concentration of 0.5 mg/mL and 1uL of B-Nicotinamide adenine dinucleotide 2'-phosphate (NADPH) at final concentration of 0.5 mg/mL were transferred to the assay plate. The plates were incubated at 37 C for 16 hours. 1 uL of LiveBLAzer detection mixture was added to each well and the plates were incubated at room temperature in the dark for 2 h. Fluorescence intensity at 460 and 530 nm emission and 405 nm excitation were measured by an Envision plate reader. For cell viability readout that measures cytotoxicity, 4 ul/well of CellTiter-Glo reagent was added into the assay plates using a Flying Reagent Dispenser. After 30 min incubation at room temperature, the luminescence intensity in the plates was measured using a ViewLux plate reader.
Potency is the fitted concentration of half-maximal effect.

SMILES | Potency | activity change, negative = cytotoxicity
CCCCCOC(=O)Nc1nc(=O)n([C@@H]2O[C@H](C)[C@@H](O)[C@H]2O)cc1F | inactive | –
Fc1ccccc1[C@@H](F)COC1CCC(Nc2ncnc3[nH]ncc23)CC1 (stereo not given in full) | inactive | –
CCCCN1C(=O)[C@@H]([C@H](O)C2CCCCC2)NC(=O)C12CCN(Cc1ccc(Oc3ccc(C(=O)O)cc3)cc1)CC2 | inactive | –
CC(C)(C)C1CCC(CC2=C(O)c3ccccc3C(=O)C2=O)CC1 (stereo not given) | inactive | –
O=C1OC2(c3ccc(O)cc3Oc3cc(O)ccc32)c2ccc(N=C=S)cc21 | inactive | –
O=C(O)c1nc(Cl)c(Cl)c(Cl)c1Cl | inactive | –
OCCN1CCOCC1 | inactive | –
O=C1Nc2ccc(Cl)cc2[C@@](C#CC2CC2)(C(F)(F)F)O1 | inactive | –
N[C@@H](CS)C(=O)O | inactive | –
CC1=C(C(=O)O)N2C(=O)[C@@H](NC(=O)[C@H](N)C3=CCC=CC3)[C@H]2SC1 | inactive | –
CCCOc1ccc(S(=O)(=O)N2CCN(CC)CC2)cc1-c1nc2c(CC)n(Cc3ccccn3)nc2c(=O)[nH]1 | inactive | –
CCCCCCCCCCCCCCCCCCCl | – | 2.02% [at 5.99 µM] (inactive)
CN1C[C@H]2c3ccccc3Oc3ccc(Cl)cc3[C@@H]2C1 | inactive | –
CCCCCCCCOC(=O)c1ccc(O)cc1 | inactive | –
C/C(=C(/OCCOc1ccc(Cl)cc1)c1ccc(Cl)cc1Cl)n1ccnc1 | inactive | –
O=C(N/N=C/c1ccccc1O)c1ccncc1 | inactive | –
C=CC(C)=CCC=C(C)C | inactive | –
Cc1cc(NC(=O)C(=O)O)cc(C)c1Oc1ccc(O)c2c1CCC2 | inactive | –
CC(C)N1C(=O)c2ccccc2C1=O | inactive | –
C=CCCCCCCC=C | inactive | –

SMILES | Potency | activity change, negative = cytotoxicity
Cc1c(Cl)c(=O)oc2cc(O)ccc12 | inactive | –
CC1(CO)CN(c2ccccc2)NC1=O (stereo not given) | inactive | –
Cc1ccc([N+](=O)[O-])c(N)c1 | inactive | –
CCN(CC)CCNC(=O)COc1ccc(OC)cc1 | inactive | –
OCCCCCO | inactive | –
O=C1OC2(c3ccccc31)c1ccc(O)c(Br)c1Oc1c2ccc(O)c1Br | inactive | –
COC(C)CCO (stereo not given) | inactive | –
COc1cc([N+](=O)[O-])ccc1N | inactive | –
C[C@H](CCC(=O)O)[C@H]1CC[C@H]2[C@@H]3CC[C@@H]4C[C@H](O)CC[C@]4(C)[C@H]3C[C@H](O)[C@]12C | inactive | –
C=CCOC(=O)COCCC(C)C | inactive | –
CCCCCCC(=O)c1ccccc1 | inactive | –
OCCCS | inactive | –
BrCCOc1ccccc1 | inactive | –
COc1ccc(OC(F)(F)F)cc1CN[C@H]1CCCN[C@H]1c1ccccc1 | inactive | –
CCOC(=O)CC(O)(CC(=O)OCC)C(=O)OCC | inactive | –
N#CCCOCCC#N | inactive | –
Oc1cccc2c(O)cccc12 | 32.4 µM (active) | –
COc1ccc2c(c1)c1c3n2CCN(C)C3=NCC1 | inactive | –
O=C1c2ccccc2C(=O)c2c(O)ccc(O)c21 | inactive | –
CCCOCC(C)OCC(C)O (stereo not given) | inactive | –
